Measured values reported in publication PMC5540273 (PLoS ONE, 2017).

Experiments:
Settings in all cases: concentration: 1 μM, replicates: in singlicate; n = 1
[1] = test system: PAK6
[2] = test system: PAK7
[3] = test system: T1, PCTK1
T1 construct: gene CDK16

[4] = test system: T2, PCTK2
T2 construct: gene CDK17

[5] = test system: T3, PCTK3
T3 construct: gene CDK18

[6] = test system: PDGFRA
[7] = test system: PDGFRB
[8] = test system: PDPK1
[9] = test system: PFTAIRE2
[10] = test system: T4, PFTK1
T4 construct: gene CDK14

[11] = test system: PHKG1
[12] = test system: PHKG2
[13] = test system: PIK3C2B
[14] = test system: PIK3C2G
[15] = test system: PIK3CA
[16] = test system: PIK3CB
[17] = test system: PIK3CD
[18] = test system: PIK3CG
[19] = test system: T5, PIK4CB
T5 construct: gene PI4KB

[20] = test system: PIKFYVE
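Note: KINOMEscan kinase panel screen.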

Compound	%Inh [1]	%Inh [2]	%Inh [3]	%Inh [4]	%Inh [5]	%Inh [6]	%Inh [7]	%Inh [8]	%Inh [9]	%Inh [10]	%Inh [11]	%Inh [12]	%Inh [13]	%Inh [14]	%Inh [15]	%Inh [16]	%Inh [17]	%Inh [18]	%Inh [19]	%Inh [20]
CC(=O)Nc1nc2cnc(Nc3cc(NC(=O)c4cccc(CCC#N)c4)ccc3C)nc2s1	19%	0%	9%	6%	8%	94.3%	100%	4%	0%	12%	0%	8%	9%	78%	2%	0%	0%	8%	0%	0%
O=C(Nc1ccc2c(c1)OCO2)NC1CCN(c2ccnc(Nc3ccc(F)cc3)n2)C1 (centres unmarked) [GSK1379724]	22%	0%	3%	0%	3%	0%	31%	0%	8%	8%	0%	0%	0%	0%	0%	0%	10%	0%	39%	0%
Cc1cc(-c2ccc3c(c2)CC[C@@H](N[C@@H](C)c2ccccc2)C3)cnc1N.Cl [GW412617]	5%	15%	6%	0%	0%	0%	75%	22%	6%	0%	21%	3%	0%	0%	1%	0%	0%	0%	1%	0%
CCn1c(-c2ccccn2)nc2cnccc21 [SB-736398]	0%	0%	3%	0%	17%	0%	0%	97%	0%	16%	0%	0%	0%	0%	0%	18%	5%	0%	0%	32%
Cc1csc(-c2nc(Nc3ccncc3)c3ccccc3n2)n1 [GW869640]	0%	8%	20%	0%	12%	36%	0%	0%	21%	5%	14%	1%	37%	31%	13%	50%	26%	30%	57%	78%
Cl.NC(=O)c1cccc(Nc2nccc(Nc3ccc(Oc4cccc(Cl)c4)c(Cl)c3)n2)c1 [GW659008]	0%	5%	0%	7%	9%	0%	68%	0%	4%	8%	4%	0%	0%	0%	0%	0%	0%	0%	82%	0%
O=C(Nc1n[nH]c2nc(-c3nccs3)c(Br)cc12)C1CCCC1 [SB-742609]	0%	0%	48%	47%	50%	0%	27%	0%	7%	26%	0%	0%	0%	0%	0%	0%	0%	0%	0%	0%
Cn1ccc2ncnc(Oc3cccc(C(=O)Nc4ccccc4)c3)c21	0%	0%	0%	2%	0%	12%	39%	0%	0%	7%	0%	0%	0%	0%	0%	15%	27%	0%	2%	10%
COc1ccc2nc(-c3cccc(C)n3)nc(Nc3ccncc3)c2c1 [GSK204919]	0%	1%	5%	0%	36%	0%	25%	12%	0%	14%	0%	0%	3%	0%	0%	0%	0%	0%	5%	81%
COC(=O)c1c(-c2ccccc2)c2cc(C(=O)O)ccc2c(=O)n1Cc1ccccc1	16%	0%	8%	0%	0%	65%	99.4%	14%	0%	0%	0%	24%	3%	0%	0%	13%	0%	7%	0%	2%
